High-throughput results deposited in PubChem by National Center for Advancing Translational Sciences (NCATS).
This is one part of a sample in which hits are shown more often than they occur.
Vaccinia Venus: vaccinia inhibition (Venus reporter). 0.46% of 330,000 active. Potency, µM (titrated, usually from 36.5 µM), for the others: top-dose activity change, negative = inhibition, actives largely listed as inhibitors. Vaccinia virus Venus reporter expression, fluorescence; calls by dose curve; tested in A549 cells; further: potency means the concentration at half of the fitted maximal effect; on the % scale 0 is the no-effect control and ±100 the full control effect; nearly all actives have a fitted effect of over 30% in size
LASV entry inh: inhibitors of Lassa virus binding or cell entry | Lassa virus pseudotype entry inhibition, cell reporter | 1.2% of 300,000 active | Potency, µM (top dose mostly 37.9 µM), for the others: at the highest dose activity change, negative = inhibition, hits mostly inhibitors; calls by dose curve; tested in HEK293 cells; further: potency means the concentration at half of the fitted maximal effect; on the % scale 0 is the no-effect control and ±100 the full control effect; nearly all actives have a fitted effect of over 50% in size
Vaccinia mCherry: vaccinia inhibition (mCherry reporter); 0.63% of 310,000 active; Potency, µM (series often up to 36.5 µM), inactives show at the top dose activity change, negative = inhibition, usual class: inhibitors; Vaccinia virus mCherry reporter infection, fluorescence; calls by dose curve; tested in A549 cells; further: potency means the concentration at half of the fitted maximal effect; on the % scale 0 is the no-effect control and ±100 the full control effect; nearly all actives have a fitted effect of over 35% in size
Shiga inhibitor: inhibitors of Shiga toxin in Vero cells; Vero cells, Shiga toxin protein synthesis inhibition reporter; inhibition, % at 38.7 µM; 9.2% of 290,000 active; AID 2315; in the data active means inhibition mostly above about 28%, no sharp cut-off; inactive means mostly below about 43%; further: 0% is about no effect
Marburg entry inh: Marburg virus entry inhibition | Marburg virus pseudotyped entry inhibition, cell reporter | Potency, µM (titrated, usually from 37.8 µM), for inactives: top-dose activity change, negative = inhibition, most hits filed as inhibitors | 1.8% of 300,000 active | AID 540276; calls by dose curve; tested in HEK293 cells; further: potency means the concentration at half of the fitted maximal effect; on the % scale 0 is the no-effect control and ±100 the full control effect
Cycloheximide cs: affects cycloheximide protein synthesis inhibition readout, counter-screen | cell reporter, cycloheximide protein synthesis inhibition counterscreen | max response, % | 12% of 300,000 active | AID 2314; in the data active means max response mostly above about 13%, no sharp cut-off; inactive means mostly below about 14%; further: read at 38.3 µM for the half of the compounds with a filed dose; 0% is about no effect
* marks the source's active call; other numbers are inactive results; [ ] = remark or other dose.

What do the screens show for `CCCCOc1ccc(CNC(=O)Cn2ncn3c(cc4cc(F)ccc43)c2=O)cc1`?
Vaccinia Venus: -2%; Vaccinia mCherry: -4%; Marburg entry inh: 15%[46.1 µM]

How did COc1ccc2[nH]c(=O)c(CNc3ccc(C)cc3C)cc2c1 do in these assays?
Vaccinia Venus: -12%; LASV entry inh: inconclusive; Vaccinia mCherry: -1%; Shiga inhibitor: 70*; Marburg entry inh: -12%; Cycloheximide cs: 30*

How did CCOC(=O)c1c(C)[nH]c(C(=O)N2CCc3cc(OC)c(OC)cc3C2)c1C do in these assays?
Vaccinia Venus: -11%; LASV entry inh: inconclusive; Vaccinia mCherry: -3%; Marburg entry inh: -20%

How did COc1ccccc1Nc1nc(C2(C)CCC(=O)O2)cs1 (stereo not given) do in these assays?
Vaccinia Venus: -6%; LASV entry inh: inconclusive; Vaccinia mCherry: -19%; Shiga inhibitor: 62*; Marburg entry inh: inconclusive; Cycloheximide cs: 52*

How did Brc1ccc(-c2nnc(-c3ccccc3Br)o2)cc1 do in these assays?
Vaccinia Venus: -21%; LASV entry inh: inconclusive; Vaccinia mCherry: inactive; Shiga inhibitor: 93*; Marburg entry inh: inconclusive; Cycloheximide cs: 82*

How did CCOC(=O)c1ccc(NC(=S)NCc2ccccc2)cc1 do in these assays?
Shiga inhibitor: 21; Cycloheximide cs: 12*

Results for COC(=O)N/N=C/c1cn(Cc2ccccc2F)c2ccccc12 ?
Vaccinia Venus: -18%; LASV entry inh: -27%; Vaccinia mCherry: -6%; Shiga inhibitor: 3; Marburg entry inh: inconclusive; Cycloheximide cs: 11

How did O=C(Oc1coc(CSc2ncccn2)cc1=O)c1cccs1 do in these assays?
Vaccinia Venus: 10%; LASV entry inh: -5%[46.1 µM]; Vaccinia mCherry: -18%; Shiga inhibitor: 22; Marburg entry inh: -10%[46.1 µM]; Cycloheximide cs: 16*

What do the screens show for `O=S(=O)(c1ccc(F)cc1)n1cnc2ccccc21`?
Vaccinia Venus: -25%; LASV entry inh: 6%[46.1 µM]; Vaccinia mCherry: -23%; Shiga inhibitor: 5; Marburg entry inh: inconclusive; Cycloheximide cs: -1

What do the screens show for `CC(C)C(=O)Nc1ccc2c(c1)nc1n2CCSC1`?
LASV entry inh: 10%; Shiga inhibitor: 40*; Marburg entry inh: inconclusive; Cycloheximide cs: 19

How did COc1ccc(C2CC(c3ccccc3)=NN2S(=O)(=O)c2ccccc2)cc1 (stereo not given) do in these assays?
Shiga inhibitor: 55*; Cycloheximide cs: 34*

What do the screens show for `CC(C)CN=CC1=C(O)c2ccccc2C1=O`?
Vaccinia Venus: -9%; LASV entry inh: inconclusive; Vaccinia mCherry: -10%; Shiga inhibitor: 72*; Marburg entry inh: 1%; Cycloheximide cs: 37*

Results for CC(=O)c1c(C)[nH]c(C(=O)N2CCN(c3cc(Cl)ccc3C)CC2)c1C ?
LASV entry inh: 6.5µM*; Shiga inhibitor: -13; Marburg entry inh: 7.3µM*; Cycloheximide cs: -4

Results for CCOC(=O)c1cnn(-c2nc(-c3ccc(C)cc3)cs2)c1C(F)(F)F ?
LASV entry inh: -16%; Shiga inhibitor: 14; Marburg entry inh: inconclusive; Cycloheximide cs: -1

How did COc1ccc(-c2cc(C(F)(F)F)n3nc(C(=O)Nc4cc(C(F)(F)F)ccc4Cl)cc3n2)cc1OC do in these assays?
Vaccinia Venus: -5%; LASV entry inh: 0%[46.1 µM]; Vaccinia mCherry: 15%; Marburg entry inh: 8%[46.1 µM]

What do the screens show for `O=C(C#Cc1cccc([N+](=O)[O-])c1)c1ccccc1`?
Shiga inhibitor: 2; Cycloheximide cs: -6

Results for CC(O)CNC(=O)C1CCN(Cc2ccc(OCc3ccccc3)cc2)CC1 (stereo not given) ?
LASV entry inh: -4%; Shiga inhibitor: 130*; Marburg entry inh: inconclusive; Cycloheximide cs: 37*

How did Cc1ccccc1OCCNC(=O)/C=C/c1ccccc1 do in these assays?
Vaccinia Venus: -5%; LASV entry inh: 7%; Vaccinia mCherry: -7%; Shiga inhibitor: 24*; Marburg entry inh: 21%; Cycloheximide cs: 19

What do the screens show for `CC(=O)Nc1ccc2nc(NC(=O)c3cccs3)sc2c1`?
Vaccinia Venus: -6%; LASV entry inh: inconclusive; Vaccinia mCherry: -6%; Shiga inhibitor: 78*; Marburg entry inh: inconclusive; Cycloheximide cs: 43*

How did Cc1ccc(N=Nc2c(O)c3ccccc3[nH]c2=O)c(S(=O)(=O)N(C)C)c1 do in these assays?
Shiga inhibitor: 43*; Marburg entry inh: -10%; Cycloheximide cs: 38*

How did O=C(CCC(=O)N(CC(=O)NC1CCCC1)Cc1ccccc1)Nc1nccs1 do in these assays?
Vaccinia Venus: 3%; LASV entry inh: 19%[46.1 µM]; Vaccinia mCherry: -9%; Shiga inhibitor: 1; Marburg entry inh: inconclusive; Cycloheximide cs: -4

What do the screens show for `O=C(NCc1ccco1)c1ccc(Cl)cc1[N+](=O)[O-]`?
Shiga inhibitor: -3; Cycloheximide cs: -4

What do the screens show for `CSc1nnc(CNS(=O)(=O)c2ccc(Cl)cc2)n1C`?
Vaccinia Venus: -4%; LASV entry inh: inconclusive; Vaccinia mCherry: inactive; Shiga inhibitor: -7; Marburg entry inh: -11%[46.1 µM]; Cycloheximide cs: -4

Results for CC(=C/c1ccccc1)/C=N/NC(=O)c1cccs1 ?
Vaccinia Venus: -8%; LASV entry inh: inconclusive; Vaccinia mCherry: 0%; Shiga inhibitor: 78*; Marburg entry inh: inconclusive; Cycloheximide cs: 36*

What do the screens show for `CCSC1=N/C(=C\c2ccc(OC)cc2)C(=O)N1`?
Vaccinia Venus: -21%; LASV entry inh: inconclusive; Vaccinia mCherry: -10%; Shiga inhibitor: 46*; Marburg entry inh: -8%; Cycloheximide cs: 28*

How did Cc1ccc2c(c1N)C(=O)c1ccccc1C2=O do in these assays?
Vaccinia Venus: 53%; Vaccinia mCherry: -14%

What do the screens show for `CCOP(=O)(OCC)C(Nc1ccccc1)c1cc(OC)ccc1OC` (stereo not given)?
Vaccinia Venus: -16%; LASV entry inh: 0%; Vaccinia mCherry: -8%; Shiga inhibitor: -2; Marburg entry inh: inconclusive; Cycloheximide cs: -3

How did COc1cccc(NC(=O)[C@@H]2CCCN2C(=O)[C@@H]2Cc3ccccc3CN2C(=O)OC(C)(C)C)c1 do in these assays?
Shiga inhibitor: 52; Cycloheximide cs: 20*

Results for Cc1ccc(-c2cnc(C3CC3)o2)cc1S(=O)(=O)Nc1ccc(F)cc1Cl ?
Vaccinia Venus: -5%; LASV entry inh: 9%[46.1 µM]; Vaccinia mCherry: -17%

Results for CCCn1c(=O)c2c(nc3n2CCN3c2ccc(C)cc2)n(C)c1=O ?
Vaccinia Venus: -3%; LASV entry inh: -2%[46.1 µM]; Vaccinia mCherry: -10%

Results for CCOCCCNC(=O)C(c1ccc(Cl)cc1)N(Cc1cccs1)C(=O)c1ccc(NC(C)=O)cc1 (stereo not given) ?
Vaccinia Venus: 1%; LASV entry inh: inconclusive; Vaccinia mCherry: -5%; Marburg entry inh: 10µM*

What do the screens show for `O=C1CCC(C(=O)Nc2cccc(Oc3ccccc3)c2)=NN1`?
Vaccinia Venus: -10%; LASV entry inh: -9%[46.1 µM]; Vaccinia mCherry: -16%; Shiga inhibitor: 16; Marburg entry inh: inconclusive; Cycloheximide cs: 15*

Results for CC(C)OC(=O)CSc1nnc(-c2ccccn2)n1N ?
Vaccinia Venus: -6%; LASV entry inh: 7%; Vaccinia mCherry: -9%; Shiga inhibitor: 25; Marburg entry inh: 0%; Cycloheximide cs: -2
